Where a name gives a salt, the structure may show the parent alone. ± gives the standard deviation of the averaged measurements.
How the values were obtained:
Assay in all cases: growth (OD600 after 10 h); higher = more growth (less inhibition)
[1] = system: E. coli TESEC Alr+ wild-type control; settings: compound 0.1 mM; raw OD600 reference: median of DMSO wells 0.241, cell-free background 0.041
Protocol: (§1)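 TESEC Mtb Alr E. coli, or the Alr+ wild-type control, in 384-well plates with Prestwick library compounds at 0.1 mM and 1% DMSO, across arabinose induction levels of 1E3 to 1E7 nM. Growth is read as OD600 after 10 h at 37 °C in triplicate biological replicates.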

E. coli TESEC Mtb Alr [2] = settings: compound 0.1 mM
Protocol: as §1

E. coli TESEC Mtb Asd = settings: compound 0.1 mM
Protocol: (§2)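 TESEC E. coli strains in which the native enzyme is deleted and replaced by arabinose-inducible Mtb Asd, DapB, CysH or TrpD, each grown in its selective medium. Strains were screened against the Prestwick library at 0.1 mM and 1% DMSO in 384-well format at low and high arabinose induction. Growth is read as OD600 after 10 h in triplicate.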

E. coli TESEC Mtb DapB = settings: compound 0.1 mM
Protocol: as §2

[3] = system: E. coli TESEC Alr+ wild-type control; settings: compound 0.1 mM; raw OD600 reference: median of DMSO wells 0.49, cell-free background 0.052
Protocol: (§3)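 TESEC Mtb Alr E. coli (ΔaraC ΔtolC ΔentC Δalr ΔdadX, arabinose-inducible Mtb Alr) or the Alr+ wild-type control strain, grown in defined M9-fructose medium without D-alanine in 96-well plates with Prestwick library compounds at 0.1 mM and 1% DMSO. Low Alr induction is 0.1 µM arabinose and high induction is 10 mM arabinose.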

E. coli TESEC Mtb Alr [4] = settings: compound 0.1 mM; remark: listed apart in the source
Protocol: as §3

[5] = arabinose 1000 nM, raw OD600 reference: median of DMSO wells 0.294, cell-free background 0.041
[6] = arabinose 10000 nM, raw OD600 reference: median of DMSO wells 0.264, cell-free background 0.041
[7] = arabinose 100000 nM, raw OD600 reference: median of DMSO wells 0.201, cell-free background 0.041
[8] = arabinose 1000000 nM, raw OD600 reference: median of DMSO wells 0.193, cell-free background 0.041
[9] = arabinose 10000000 nM, raw OD600 reference: median of DMSO wells 0.146, cell-free background 0.041
[10] = arabinose induction (level): High, raw OD600 reference: median of DMSO wells 0.331, cell-free background 0.041
[11] = arabinose induction (level): Low, raw OD600 reference: median of DMSO wells 0.417, cell-free background 0.041
[12] = arabinose induction (level): High, raw OD600 reference: median of DMSO wells […], cell-free background 0.041
[13] = arabinose induction (level): Low, raw OD600 reference: median of DMSO wells 0.227, cell-free background 0.041
[14] = arabinose 100 nM, raw OD600 reference: median of DMSO wells 0.413, cell-free background 0.052
[15] = arabinose 10000000 nM, raw OD600 reference: median of DMSO wells […], cell-free background 0.052

Row | Compound | growth [1] | growth (E. coli TESEC Mtb Alr [2]; [5]) | growth (E. coli TESEC Mtb Alr [2]; [6]) | growth (E. coli TESEC Mtb Alr [2]; [7]) | growth (E. coli TESEC Mtb Alr [2]; [8]) | growth (E. coli TESEC Mtb Alr [2]; [9]) | growth (E. coli TESEC Mtb Asd; [10]) | growth (E. coli TESEC Mtb Asd; [11]) | growth (E. coli TESEC Mtb DapB; [12]) | growth (E. coli TESEC Mtb DapB; [13]) | growth [3] | growth (E. coli TESEC Mtb Alr [4]; [14]) | growth (E. coli TESEC Mtb Alr [4]; [15])
1 | CCCCC1(COC(=O)CCC(=O)O)C(=O)N(c2ccccc2)N(c2ccccc2)C1=O [Suxibuzone] | 0.203 ± 0.0032 | 0.291 ± 0.013 | 0.244 ± 0.0044 | 0.192 ± 0.019 | 0.188 ± 0.0095 | 0.1314 ± 0.001 | 0.305 ± 0.052 | 0.427 ± 0.026 | 0.1763 ± 0.0008 | 0.204 ± 0.009 | 0.521 ± 0.1 | 0.401 ± 0.0076 | 0.341 ± 0.0062
2 | OCC(O)CN1CCN(c2ccccc2)CC1 (racemic) [Dropropizine (R,S)] | 0.241 ± 0.0033 | 0.283 ± 0.018 | 0.255 ± 0.0087 | 0.228 ± 0.014 | 0.174 ± 0.0046 | 0.144 ± 0.0086 | 0.364 ± 0.032 | 0.424 ± 0.03 | 0.2 ± 0.025 | 0.248 ± 0.026 | 0.431 ± 0.04 | 0.404 ± 0.014 | 0.361 ± 0.022
3 | Cc1ccc(/C(=C\CN2CCCC2)c2ccccn2)cc1 [Triprolidine hydrochloride] | 0.223 ± 0.0078 | 0.27 ± 0.014 | 0.257 ± 0.0035 | 0.213 ± 0.017 | 0.176 ± 0.0043 | 0.141 ± 0.005 | 0.264 ± 0.029 | 0.427 ± 0.05 | 0.165 ± 0.0066 | 0.214 ± 0.055 | 0.464 ± 0.026 | 0.41 ± 0.0077 | 0.368 ± 0.019
4 | CN(C)CCOC1=Cc2ccccc2Sc2ccc(Cl)cc21 [Zotepine] | 0.179 ± 0.011 | 0.186 ± 0.0076 | 0.177 ± 0.0016 | 0.215 ± 0.0073 | 0.0636 ± 0.0007 | 0.0782 ± 0.003 | 0.168 ± 0.0075 | 0.127 ± 0.018 | 0.171 ± 0.019 | 0.1696 ± 0.0015 | 0.0664 ± 0.019 | 0.41 ± 0.0042 | 0.0544 ± 0.0015
5 | CC1=C(CC(=O)O)c2cc(F)ccc2/C1=C\c1ccc([S+](C)[O-])cc1 (stereo not drawn) [Sulindac] | 0.166 ± 0.0055 | 0.206 ± 0.0077 | 0.181 ± 0.0019 | 0.125 ± 0.0091 | 0.0898 ± 0.0021 | 0.103 ± 0.0038 | 0.151 ± 0.018 | 0.243 ± 0.012 | 0.151 ± 0.013 | 0.196 ± 0.054 | 0.364 ± 0.036 | 0.364 ± 0.063 | 0.11 ± 0.01
6 | CO/N=C(\C(=O)N[C@@H]1C(=O)N2C(C(=O)O)=C(COC(N)=O)CS[C@H]12)c1ccco1 [Cefuroxime sodium salt] | 0.0579 ± 0.0016 | 0.0404 ± 0.0013 | 0.0396 ± 0.00059 | 0.0725 ± 0.0027 | 0.0701 ± 0.0021 | 0.115 ± 0.0014 | 0.213 ± 0.0073 | 0.232 ± 0.0044 | 0.229 ± 0.013 | 0.16 ± 0.009 | 0.0629 ± 0.0034 | 0.04693 ± 0.0004 | 0.169 ± 0.024
7 | CCOC(=O)NNc1nncc2ccccc12 [Todralazine hydrochloride] | 0.252 ± 0.0065 | 0.3001 ± 0.00089 | 0.252 ± 0.0082 | 0.246 ± 0.03 | 0.181 ± 0.0025 | 0.16 ± 0.005 | 0.361 ± 0.1 | 0.346 ± 0.078 | 0.206 ± 0.011 | 0.275 ± 0.03 | 0.452 ± 0.021 | 0.406 ± 0.0052 | 0.271 ± 0.17
8 | CCCOc1cc(N)ccc1C(=O)OCCN(CC)CC [Propoxycaine hydrochloride] | 0.229 ± 0.005 | 0.289 ± 0.0076 | 0.274 ± 0.01 | 0.199 ± 0.034 | 0.22 ± 0.011 | 0.138 ± 0.0039 | 0.36 ± 0.085 | 0.376 ± 0.079 | 0.225 ± 0.0078 | 0.22 ± 0.017 | 0.487 ± 0.08 | 0.41 ± 0.0052 | 0.361 ± 0.015
9 | CC(C(=O)O)c1cccc(Oc2ccccc2)c1 (stereo not drawn) [Fenoprofen calcium salt dihydrate] | 0.22 ± 0.0072 | 0.267 ± 0.013 | 0.266 ± 0.0086 | 0.147 ± 0.0054 | 0.192 ± 0.0067 | 0.134 ± 0.0015 | 0.361 ± 0.075 | 0.322 ± 0.042 | 0.205 ± 0.01 | 0.192 ± 0.014 | 0.489 ± 0.089 | 0.397 ± 0.009 | 0.255 ± 0.0093
10 | CC(C)N1CCN(c2ccc(OCC3COC(Cn4cncn4)(c4ccc(Cl)cc4Cl)O3)cc2)CC1 (stereo not drawn) [Terconazole] | 0.193 ± 0.011 | 0.266 ± 0.023 | 0.266 ± 0.0048 | 0.23 ± 0.022 | 0.205 ± 0.0063 | 0.15383 ± 0.00015 | 0.252 ± 0.021 | 0.397 ± 0.14 | 0.198 ± 0.0065 | 0.223 ± 0.011 | 0.462 ± 0.031 | 0.412 ± 0.014 | 0.315 ± 0.019
11 | CCCCN(CCCC)CCC(O)c1cc2c(Cl)cc(Cl)cc2c2cc(C(F)(F)F)ccc12 (stereo not drawn) [Halofantrine hydrochloride] | 0.24 ± 0.011 | 0.313 ± 0.006 | 0.31 ± 0.0059 | 0.2 ± 0.014 | 0.18 ± 0.0064 | 0.175 ± 0.0054 | 0.282 ± 0.059 | 0.457 ± 0.054 | 0.259 ± 0.018 | 0.291 ± 0.037 | 0.53 ± 0.019 | 0.452 ± 0.016 | 0.427 ± 0.019
12 | COc1ccc(CC2c3cc(OC)c(OC)cc3CC[N+]2(C)CCC(=O)OCCCCCOC(=O)CC[N+]2(C)CCc3cc(OC)c(OC)cc3C2Cc2ccc(OC)c(OC)c2)cc1OC (stereo not drawn) [Atracurium besylate] | 0.177 ± 0.0075 | 0.271 ± 0.013 | 0.25 ± 0.011 | 0.174 ± 0.014 | 0.127 ± 0.0067 | 0.137 ± 0.006 | 0.283 ± 0.059 | 0.398 ± 0.037 | 0.171 ± 0.017 | 0.218 ± 0.05 | 0.431 ± 0.027 | 0.416 ± 0.014 | 0.336 ± 0.06
13 | C=CC[N@@+]12CC[C@@]34c5ccccc5N5/C=C6/[C@H]7C[C@H]8[C@@]9(CC[N@@+]8(CC=C)C/C7=C/CO)c7ccccc7N(/C=C(/[C@@H](C[C@@H]31)/C(=C\CO)C2)[C@H]54)[C@@H]69 [Alcuronium chloride] | 0.214 ± 0.0094 | 0.255 ± 0.004 | 0.162 ± 0.0017 | 0.13 ± 0.0075 | 0.115 ± 0.0062 | 0.155 ± 0.0016 | 0.159 ± 0.0074 | 0.184 ± 0.044 | 0.197 ± 0.027 | 0.196 ± 0.023 | 0.456 ± 0.037 | 0.41 ± 0.013 | 0.351 ± 0.0099
14 | CC(=O)O[C@H]1C(=O)[C@@]2(C)[C@H]([C@H](OC(=O)c3ccccc3)[C@]3(O)C[C@H](OC(=O)[C@H](O)[C@@H](NC(=O)c4ccccc4)c4ccccc4)C(C)=C1C3(C)C)[C@]1(OC(C)=O)CO[C@@H]1C[C@@H]2O [Paclitaxel] | 0.23 ± 0.013 | 0.285 ± 0.019 | 0.255 ± 0.024 | 0.222 ± 0.019 | 0.2 ± 0.015 | 0.179 ± 0.018 | 0.34 ± 0.051 | 0.385 ± 0.079 | 0.209 ± 0.006 | 0.279 ± 0.059 | 0.554 ± 0.03 | 0.429 ± 0.014 | 0.336 ± 0.033
15 | CC(=O)OCC(=O)[C@@]12OC(C)(C)O[C@@H]1C[C@H]1[C@@H]3C[C@H](F)C4=CC(=O)C=C[C@]4(C)[C@@]3(F)[C@@H](O)C[C@@]12C [Fluocinonide] | 0.229 ± 0.0095 | 0.279 ± 0.012 | 0.275 ± 0.01 | 0.195 ± 0.015 | 0.213 ± 0.041 | 0.163 ± 0.037 | 0.434 ± 0.046 | 0.505 ± 0.0079 | 0.222 ± 0.013 | 0.234 ± 0.033 | 0.499 ± 0.058 | 0.432 ± 0.041 | 0.344 ± 0.033
16 | Cc1ncc([N+](=O)[O-])n1CCO [Metronidazole] | 0.244 ± 0.0028 | 0.291 ± 0.014 | 0.264 ± 0.0049 | 0.221 ± 0.036 | 0.177 ± 0.0036 | 0.144 ± 0.0031 | 0.378 ± 0.03 | 0.378 ± 0.013 | 0.202 ± 0.015 | 0.264 ± 0.052 | 0.426 ± 0.033 | 0.394 ± 0.021 | 0.347 ± 0.038
